Laboratory results from PubChem BioAssay (NCATS).
Records with an inconclusive call do not appear. Activity calls are given as the source filed them. Calls follow the shape of the dose curve; as a rule, active = well fitted curve in the direction sought with a large enough effect; inconclusive = small, poorly fitted or top-dose-only effect, or another doubt; inactive = no such curve, though single readings can be large; an effect the other way counts as inactive or inconclusive.

Experiments:
[1] = target: Glutathione peroxidase 1 (Homo sapiens) (UniProt P07203); test: Primary qHTS Assay for Inhibitors of Recombinant Selenoprotein Glutathione Peroxidase 1 (GPX1) (AID 1845191); also: nearly all actives have a fitted effect of over 65% in size
Sequence of Glutathione peroxidase 1 (Homo sapiens) (P07203 whole entry, looked up): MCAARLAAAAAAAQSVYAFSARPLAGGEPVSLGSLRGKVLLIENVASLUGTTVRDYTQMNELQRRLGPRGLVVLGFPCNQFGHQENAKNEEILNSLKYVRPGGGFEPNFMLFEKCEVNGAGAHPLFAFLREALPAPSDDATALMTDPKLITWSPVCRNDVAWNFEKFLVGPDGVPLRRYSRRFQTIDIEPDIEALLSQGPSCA
Summary of the method: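 GPX1 10 nM, GR 100 nM, GSH 1 mM, NADPH 0.5 mM, CHP 0.5 mM (final). 30-min cpd preincubation, RT. Ex340/Em450 read t=0, t=15 min.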

[2] = target: Phospholipid hydroperoxide glutathione peroxidase GPX4 (Homo sapiens) (UniProt P36969); test: Primary qHTS Assay for Inhibitors of Recombinant Selenoprotein Glutathione Peroxidase 4 (GPX4) (AID 1845192); also: nearly all actives have a fitted effect of over 65% in size
Sequence of Phospholipid hydroperoxide glutathione peroxidase GPX4 (Homo sapiens) (P36969 whole entry, looked up): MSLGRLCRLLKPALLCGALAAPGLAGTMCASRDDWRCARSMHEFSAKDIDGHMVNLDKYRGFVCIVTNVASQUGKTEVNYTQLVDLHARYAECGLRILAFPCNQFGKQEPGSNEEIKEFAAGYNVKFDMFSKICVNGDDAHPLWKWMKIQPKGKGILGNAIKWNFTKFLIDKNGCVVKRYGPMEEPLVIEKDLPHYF
Summary of the method: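 qHTS, GR-coupled: GPX4 200 nM + cpd 30 min RT → GSH 1 mM, NADPH 0.5 mM, GR 100 nM → CHP 0.5 mM start; fluor 340/450 at t0 and t15 min; no-enzyme wells as control.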

[3] = target: Luciferin 4-monooxygenase (Photinus pyralis) (UniProt P08659); test: Primary firefly luciferase (FLuc) qHTS assay for identification of artifact compounds. (AID 1845220); also: nearly all actives have a fitted effect of over 60% in size
Summary of the method: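 qHTS, 15 min compound preincubation with substrate (10 uM luciferin, 10 uM ATP) at RT, then 10 nM FLuc; 5 min; luminescence; % inhibition vs no-enzyme/DMSO controls, 4-parameter Hill fit.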

[4] = Primary fluorescence-based thiol-reactive (MSTI) qHTS assay for identification of artifact compounds. (AID 1845221);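 also: series mostly up to about 54 µM; thiol-reactive compounds lower the probe fluorescence signal; nearly all actives have a fitted effect of over 65% in size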
Summary of the method: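 Thiol-reactive compounds detected by quenching of 4 uM MSTI fluorescence (525/598 nm) after 1 h room-temperature dark incubation in PBS pH 7.4, 2% DMSO. qHTS titration; percent inhibition Hill-fitted against Acetyl-MSTI/MSTI controls.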

[5] = tested on: Nanoluciferase (engineered Oplophorus gracilirostris luciferase); test: Primary Nanoluciferase (NLuc) qHTS assay for identification of artifact compounds. (AID 1845222); also: series mostly up to about 54 µM
Summary of the method: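 Luminescence read-out of secreted NLuc in S16 cell conditioned medium (1:55); compounds tested with 15 min RT preincubation, then Nano-Glo substrate 1:100, 5 min. % inhibition vs no-enzyme and DMSO controls, 4-parameter Hill fit.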

[6] = Primary redox qHTS assay for identification of artifact compounds. (AID 1845223)
Summary of the method: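 Redox-cycling detection via DTT (250 uM final) oxidation coupled to Amplex Red (25 uM)/HRP (250 mU/mL) in HBSS. 15 min preincubation plus 30 min after DTT, room temperature. Ex/Em 525/598 nm; 4-parameter Hill fit against DMSO and 10 uM DA3003.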

Measured: Potency

C=C[C@](C)(O)CC[C@H]1C(C)=CC(=O)[C@H]2C(C)(C)CCC[C@]12C
inactive: all assays above

CC(C)(C)NC(=O)[C@H]1CC[C@H]2[C@@H]3CC[C@H]4NC(=O)CC[C@]4(C)[C@H]3CC[C@]12C
inactive: all assays above

Nc1nc(NC2CC2)cc(-c2cccc(Cl)c2Cl)n1
inactive: all assays above

C=CC(=O)N1CCCN(c2cc(NCCC(=O)O)nc(-c3ccccn3)n2)CC1
inactive: all assays above

C[C@H]1CC[C@@]2(OC1)O[C@H]1CC3C4CC[C@H]5C[C@@H](O)CC[C@]5(C)C4=CC(=O)[C@]3(C)[C@H]1[C@@H]2C (stereo not given in full)
inactive: all assays above

COc1ccc(-c2cnc3c(-c4cccc5ncccc45)cnn3c2)cc1
inactive: all assays above

Cc1nc(N2CCN(C(=O)c3ccco3)CC2)c2c3c(sc2n1)CCCC3
inactive: all assays above

CCC(C)C(=O)OC12C(OC(C)=O)C(C)C3(O)C(C=C(CO)CC4(O)C(=O)C(C)=CC43)C1C2(C)C (stereo not given)
inactive: all assays above

CC(C)=CCCC1(C)/C=C/C(OC(=O)C=C(C)C)C(C)(O)/C=C/C(=O)/C(CO)=C\C1 (stereo not given)
inactive: all assays above

C[C@H](Nc1cc2c(-c3ccc4c(c3)OCO4)noc2cn1)c1ccccc1
inactive: all assays above

Cc1sc2c(c1C)C(c1ccc(Cl)cc1)=N[C@@H](CC(=O)Nc1ccc(OCCOCCOCCOCCNc3cccc4c3C(=O)N(C3CCC(=O)NC3=O)C4=O)cc1)c1nnc(C)n1-2 (stereo not given in full)
inactive: all assays above

Cc1noc(C)c1-c1cc(O)cc(C(O)c2ccccc2)c1 (stereo not given)
inactive: all assays above

O=C(Nc1ccn(Cc2ccc(O)cc2C(F)(F)F)n1)c1c(F)cccc1F
inactive: all assays above

CC(C)C[C@@H](N)C(=O)N[C@H]1C(=O)N[C@@H](CC(N)=O)C(=O)N[C@H]2C(=O)N[C@H]3C(=O)N[C@H](C(=O)N[C@H](C(=O)O)c4cc(O)cc(O)c4-c4cc3ccc4O)[C@H](O)c3ccc(c(Cl)c3)Oc3cc2cc(c3O[C@@H]2O[C@H](CO)[C@@H](O)[C@H](O)[C@H]2O[C@H]2C[C@](C)(N)[C@H](O)[C@H](C)O2)Oc2ccc(cc2Cl)[C@H]1O
inactive: all assays above

N#CC(CCCN1CCC(O)(c2ccc(Cl)cc2)CC1)(c1ccccc1)c1ccccc1
inactive: all assays above

Cc1c(C(=O)Nc2ccc(N3CCC(N4CCOCC4)CC3)c(C#N)c2)cnn1-c1ccc(Cl)cc1
inactive: all assays above

C=C1CC[C@@H]2[C@](C)(CO)[C@H](O)CC[C@@]2(C)[C@@H]1CC(=O)C1=CCOC1=O
inactive: all assays above

CCOC(=O)CCNc1cc(N2CCc3ccccc3CC2)nc(-c2cccnc2)n1
inactive: all assays above

CC(=O)OCC(=O)[C@@]12O[C@@H]1C[C@H]1[C@@H]3CC=C4C[C@@H](O)CC[C@]4(C)[C@H]3CC[C@@]12C
inactive: all assays above

CN(C)N(C)C(=O)[C@@]1(Cc2ccccc2)CCCN(C(=O)[C@@H](Cc2c[nH]c3ccccc23)NC(=O)C(C)(C)N)C1
inactive: all assays above
